Screens from PubChem BioAssay.
PrP 5UTR inh – inhibition of PrP 5' UTR reporter expression. inhibition, % (no concentration beside the values). cell-based PrP 5' UTR mRNA reporter, plate reader. 340,000 tested, 0.35% active; in the data active = inhibition above about 52%
PfHsp40 yeast – rescue of yeast from PfHsp40 toxicity, primary screen, S. cerevisiae, ATP luminescence; S. cerevisiae expressing PfHsp40, growth rescue; growth rescue, % at 12.5 µM; 340,000 tested, 0.68% active; AID 504582, 2011; in the data active = growth rescue above about 28%, passing the limit was not always enough;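 note: yeast W303a lacking pdr1 and pdr3 grown in galactose medium; growth measured after three days at 30 °C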
Sa RN4220 lethal – growth inhibition of S. aureus RN4220, primary screen, OD600; 16 h; 330,000 tested, 0.33% active; inhibition, % (concentration not given with the values); AID 1259311, 2017; in the data active = inhibition above about 85%
ugtP null kill – growth inhibition of ugtP-null S. aureus, primary screen, RN4220 ugtP deletion, OD600; 16 h; growth inhibition, % (test concentration not listed); 330,000 tested, 0.54% active; AID 1259309, 2017; in the data active = growth inhibition above about 68%
TcdB GH inh – TcdB glycohydrolase inhibitors, primary screen, biochemical, single point, plate reader; Toxin B (Clostridioides difficile), P18177; inhibition, % at 9.99 µM; 350,000 tested, 0.24% active; AID 652162, 2013; TcdB glycohydrolase enzymatic assay; in the data active = inhibition above about 10%
Hits are given with their value; n = inactive; u = inconclusive; x = no result given. Shown are actives, neighbours in structure and some others; about 1.2% of the full set was active somewhere.

SMILES | PrP 5UTR inh | PfHsp40 yeast | Sa RN4220 lethal | ugtP null kill | TcdB GH inh
CN1/C(=C/C=C/c2n(C)c3cc([N+](=O)[O-])c([N+](=O)[O-])cc3[n+]2C)C(C)(C)c2ccccc21 | x | x | x | x | 12
COC(=O)[C@@]1(Cc2ccc(F)cc2)C2c3cc(C(=O)N4CCCC4)n(Cc4ccc(C(F)(F)F)nc4)c3CC2CN1C(=O)c1ccccc1 (stereo partly drawn) | x | x | n | n | x
O=[N+]([O-])c1ccc(NC(=S)NCCc2ccc(Cl)cc2)cc1 | n | n | 100.6 | 99.9 | x
CC1CCN(C(=O)C2CCC(CNc3c(N4CCCCC4)c(=O)c3=O)CC2)CC1 (stereo not drawn) | n | n | n | n | n
CCC1CCCCN1S(=O)(=O)c1ccc(C(=O)Nc2nnc(-c3cccs3)o2)cc1 (stereo not drawn) | n | 59.6 | 94.5 | 99.2 | x
CCOc1ccc(N2C(=O)CSC2=S)cc1 | n | n | n | n | n
COc1ccc(-c2oc(=O)c3cc(OC)c(OC)cc3c2/C=C/c2ccc(OC(C)=O)cc2)cc1 | n | n | x | x | n
CNC[C@H]1OCCCC[C@@H](C)Oc2ccc(NC(=O)Nc3c(C)noc3C)cc2C(=O)N([C@@H](C)CO)C[C@H]1C | x | x | x | x | n
COc1cc(/C=N/NC(=O)CCN2CCCCC2)ccc1O | n | n | x | x | 10
Cc1cccc(NC(=O)c2cnc3n(c2=O)CCS3)c1 | n | n | n | n | x
CC(C)N1CCN(c2ccc(OCC3COC(Cn4cncn4)(c4ccc(Cl)cc4Cl)O3)cc2)CC1 (stereo not drawn) | n | 226 | x | x | n
CCN(CC)S(=O)(=O)c1ccc(C(=O)Oc2coc(CSc3nc(C)cc(C)n3)cc2=O)cc1 | n | 71.9 | n | n | x
C[C@@H]1CN([C@H](C)CO)C(=O)c2cc(NS(=O)(=O)c3ccc(Cl)cc3)ccc2O[C@@H](C)CCCCO[C@@H]1CN(C)S(=O)(=O)c1cn(C)cn1 | x | x | x | x | n
C[C@@H]1CN([C@@H](C)CO)C(=O)c2cc(NS(=O)(=O)c3cn(C)cn3)ccc2O[C@@H](C)CCCCO[C@H]1CN(C)CC1CC1 | x | x | x | x | n
O=C(OCn1nnc2ccccc2c1=O)c1cc2ccccc2o1 | n | n | n | n | 12.6
CCC1CCCCN1S(=O)(=O)c1ccc(NC(=O)c2cccnc2)cc1 (stereo not drawn) | n | n | n | n | n
O=C(CCSc1ccc(Cl)cc1)c1ccco1 | n | n | n | 84 | n
CCOC(=O)c1sc(-c2ccc(C(F)(F)F)cc2)nc1O | n | 132.4 | n | n | n
CSc1cccc(NC(=S)NC(=O)CCc2ccccc2)c1 | n | n | n | n | n
Cc1c(C(=O)Oc2cccc3ccccc23)cnn1-c1ccccc1 | n | 34 | n | n | x
CCOc1ccc2nc(NC(=S)N(C)C)sc2c1 | n | 122 | n | n | x
CC(=O)C1=CCC(c2ccc(Br)cc2)N(S(=O)(=O)c2ccc(C)cc2)C1 (stereo not drawn) | x | x | x | x | n
O=S(=O)(CCSc1nc2ccccc2o1)c1nc2ccccc2s1 | n | n | n | n | n
Cc1ccc(-c2nnc(SCC(=O)NN=Cc3c(C)nn(-c4ccccc4)c3C)n2-c2ccc(C)cc2)cc1 | x | x | n | n | x
COc1ccccc1C1NC(=O)NC(C)=C1C(=O)OC1CCCCC1 (stereo not drawn) | n | n | n | n | 10.5
SMILES | PrP 5UTR inh | PfHsp40 yeast | Sa RN4220 lethal | ugtP null kill | TcdB GH inh
CC(=O)Oc1ccc2ccccc2c1C(NC(=O)Cc1ccccc1)c1ccc(Cl)cc1 (stereo not drawn) | n | 40 | n | n | x
CC1CC(C)CN(S(=O)(=O)c2ccc(C(=O)Nc3nnc(-c4cccs4)o3)cc2)C1 (stereo not drawn) | n | n | 99.7 | 100.2 | x
CC1=C(C(=O)OC2CCCC2)C(c2coc3ccccc3c2=O)C2=C(CC(C)(C)CC2=O)N1 (stereo not drawn) | x | 93 | n | n | n
O=C(C[C@@H]1CC[C@H]2NC[C@@H](O)COC[C@@H]2O1)NCCN1CCCC1 | x | x | x | x | n
CNC(=S)N/N=C(\C)c1ccc(N2CCOCC2)cc1 | n | 203.2 | x | x | n
O=C(Nc1ccccc1)c1ccc(Nc2c([N+](=O)[O-])cc([N+](=O)[O-])c3ccccc23)cc1 | n | n | x | x | x
COc1cc(NC(=O)c2cc(C)on2)cc(C(=O)Nc2cccc(C(F)(F)F)c2)c1 | n | 50 | x | x | n
O=C(C[C@@H]1C[C@@H]2c3cc(NC(=O)Nc4ccccc4)ccc3O[C@@H]2[C@H](CO)O1)NCc1ccccc1 | x | x | x | x | n
Brc1ccc(-c2ccc(C=NNc3nc4ccccc4[nH]3)o2)cc1 | x | x | 86 | n | x
O=C(O)C[C@@H]1CC[C@H](NC(=O)Nc2ccccc2)[C@H](CO)O1 | x | x | x | x | n
CCCCOc1c(Br)cc(C=NO)cc1OCC | x | x | n | 100 | x
Clc1ccc(CONC=Nc2ncnc3sccc23)cc1 | x | x | n | n | x
C[C@H](O)C#Cc1cnc2c(c1)C(=O)N([C@@H](C)CO)C[C@H](C)[C@H](CN(C)Cc1ccc(-c3ccccc3)cc1)O2 | x | x | x | x | n
Cc1cccc(C(=O)NC(=S)NNC(=O)c2ccc(Cl)cc2)c1 | n | 75 | 85 | n | x
CCC1Cc2cc(O)ccc2C2=C1c1ccc(O)cc1CC2CC (stereo not drawn) | x | x | 98 | n | x
Cc1ccc2c(c1)sc[n+]2Cc1ccccc1 | n | n | n | 99.3 | n
O=[N+]([O-])c1cc(C(F)(F)F)ccc1NCCNC(=S)Nc1ccc(Cl)cc1 | n | u | 85.2 | 90.2 | n
COc1ccc(NC(=O)Nc2ccc3c(c2)CC(=O)N([C@H](C)CO)C[C@H](C)[C@@H](CN(C)CC2CCCCC2)O3)cc1 | x | x | x | x | n
COc1ccc2c3c(n(C)c2c1)[C@@H](CO)N(Cc1ccc2c(c1)OCO2)CC31CN(C(=O)C2CC2)C1 | x | x | x | x | n
CCOC(=O)c1ccc(-c2ccc3[nH]c4ccccc4c(=O)c3c2)cc1F | n | n | n | n | n
CO[C@H]1CN(C)C(=O)c2cc(NC(=O)Cc3ccccc3)ccc2OC[C@@H](C)N(CC2CC2)C[C@H]1C | x | x | x | x | n
Oc1ccc(-c2cc(-c3ccc(O)cc3)nc(-c3ccccc3)n2)cc1 | n | n | 97 | 100 | n
COc1ccccc1CC(N)=NOC(=O)C=Cc1ccccc1 | x | x | n | n | x
Nc1nnnn1N=Cc1ccc(F)cc1 | x | x | n | n | x
CN1CCN(c2ccc(NC(=O)c3cccc(OCc4ccccc4)c3)cc2)CC1 | n | n | n | n | x
CCCOc1ccc(N2C(=O)CC(N3CCC(O)(c4cccc(C(F)(F)F)c4)CC3)C2=O)cc1 (stereo not drawn) | n | 28.4 | n | n | x
CCOC(=O)CSC1=NC(=O)/C(=C\c2ccc(Cl)cc2)S1 | n | 40 | n | n | x
Cc1ccc2c(c1)/C(=C/c1ccc(F)cc1)C(=O)N2 | n | n | n | n | n
CC12CCC(=O)N1C(C(=O)Oc1cccc(F)c1)CS2 (stereo not drawn) | x | x | x | x | n
CCOc1ccccc1C(=O)NN=Cc1cccc2cccnc12 | x | x | n | n | x
